# According to the supplement of paper PMC6555819:
# Key:
# Experiment in all cases: PBM binding z-score (relative to random genomic background probes); higher = stronger binding; sequences stand for … in GC…GCGATTGACAGCGTAGAATGAAGG
# [1] = test system: FXR:RXRa (NR concentration 270 nM, RXRa partner concentration 90 nM)
# Method in brief: (§1)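 On custom Agilent 4×180K arrays, double-stranded probes with 34-nt variable regions carried direct-repeat seeds, single-nucleotide variants, half-site ablations or random human genomic background. Ligand-free nuclear receptor dimers were applied for 1 h, and binding was read with antibodies against each partner (one per run). Binding z-scores come from regression-normalized fluorescence, with the random background probes as reference.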
# [2] = test system: LXRa:RXRa (NR concentration 270 nM, RXRa partner concentration 90 nM)
# Method in brief: as §1
# [3] = test system: LXRa homodimer (NR concentration 270 nM)
# Method in brief: as §1
# [4] = test system: LXRb:RXRa (NR concentration 270 nM, RXRa partner concentration 90 nM)
# Method in brief: as §1
# [5] = test system: LXRb homodimer (NR concentration 270 nM)
# Method in brief: as §1
# [6] = test system: PPARa:RXRa (NR concentration 270 nM, RXRa partner concentration 90 nM)
# Method in brief: as §1
# [7] = test system: PPARg:RXRa (NR concentration 180 nM, RXRa partner concentration 90 nM)
# Method in brief: as §1
# [8] = test system: PPARg:RXRa 270nM:90nM, anti-RXR (NR concentration 270 nM, RXRa partner concentration 90 nM)
# Method in brief: as §1
# [9] = test system: PPARg:RXRa 30nM:10nM, anti-RXR (NR concentration 30 nM, RXRa partner concentration 10 nM)
# Method in brief: as §1
# [10] = test system: PPARg:RXRa 90nM:30nM, anti-RXR (NR concentration 90 nM, RXRa partner concentration 30 nM)
# Method in brief: as §1
# [11] = test system: PPARg:RXRa DBDmut IVT, anti-RXR (DBD mutation: RXRa K156A/R161A, NR concentration 270 nM, RXRa partner concentration 90 nM)
# Method in brief: as §1
# [12] = test system: PPARg:RXRa IVT, anti-PPARg (NR concentration 270 nM, RXRa partner concentration 90 nM)
# Method in brief: as §1
# [13] = test system: PPARg DBDmut:RXRa IVT, anti-PPARg (DBD mutation: PPARg1 K132A/R137A, NR concentration 270 nM, RXRa partner concentration 90 nM)
# Method in brief: as §1
# [14] = test system: PPARg DBDmut IVT, anti-PPARg (DBD mutation: PPARg1 K132A/R137A, NR concentration 270 nM)
# Method in brief: as §1
# [15] = test system: PPARg homodimer (NR concentration 180 nM)
# Method in brief: as §1
# [16] = test system: PXR:RXRa (NR concentration 270 nM, RXRa partner concentration 90 nM)
# Method in brief: as §1
# [17] = test system: PXR homodimer (NR concentration 270 nM)
# Method in brief: as §1
# [18] = test system: RARa:RXR (NR concentration 270 nM, RXRa partner concentration 90 nM)
# Method in brief: as §1
# [19] = test system: RARa homodimer (NR concentration 270 nM)
# Method in brief: as §1
# [20] = test system: RARb:RXRa (NR concentration 270 nM, RXRa partner concentration 90 nM)
# Method in brief: as §1
Sequence,PBM binding z-score [1],PBM binding z-score [2],PBM binding z-score [3],PBM binding z-score [4],PBM binding z-score [5],PBM binding z-score [6],PBM binding z-score [7],PBM binding z-score [8],PBM binding z-score [9],PBM binding z-score [10],PBM binding z-score [11],PBM binding z-score [12],PBM binding z-score [13],PBM binding z-score [14],PBM binding z-score [15],PBM binding z-score [16],PBM binding z-score [17],PBM binding z-score [18],PBM binding z-score [19],PBM binding z-score [20]
ACAATGAGGTTAAGATCAGGGAAACAGAATACAT,2.2,2.23,0.0608,1.85,0.674,3.04,2.06,1.68,0.802,1.24,1.93,1.78,1.53,1.8,1,1.35,0.672,1.97,1.24,1.95
GGAGACAGGTGAAACGCAGGTAACTCAGGGTGGC,0.0373,0.224,-0.296,-0.0924,-0.712,1.03,0.617,0.0474,-0.768,-0.000912,0.957,0.901,-1.26,-0.98,-0.102,-0.298,-0.332,0.137,-0.68,0.904
CCTTACGGGTCTCTGACAGGTTATAGCATTTGGA,-0.234,0.159,-0.00475,-0.0139,-0.262,0.166,0.168,0.115,-0.351,-0.00111,0.625,-0.443,-0.515,-0.237,0.678,-0.13,-0.251,0.185,0.262,0.256
CCGAGTAGGTTATAGGGCATTCAGGCAACGGTGA,0.59,0.988,0.388,0.765,-0.185,3.47,6.04,6.43,4.96,6.5,3.99,4.27,0.108,-0.169,1.05,0.219,-0.129,0.863,0.46,1.24
GTACCTAGGTGAATAGGTCGTTGATGAGTAGGCG,0.327,0.577,-0.19,0.185,-0.886,1.93,1.83,2.16,0.782,1.89,2.96,3.55,-0.531,-0.303,0.221,0.327,-0.195,1.03,0.134,1.15
CGTCCAAGGTCAAAGGTTAGTGAAGAGATGACGG,7.74,5.92,1.42,5.09,1.54,6.47,8.94,7.84,7.41,8.3,3.36,4.86,2.1,1.08,6,6.05,1.47,7.8,1.93,5.22
TCGTATAGGTAAATGCTAGGTGAAAGTCCGATCT,0.843,0.876,0.236,0.653,0.0986,0.931,0.156,1.84,3.04,2.54,2.09,1.21,0.00787,0.782,0.833,0.373,-0.198,0.889,0.867,0.432
GCTGACAGGTGAAACGCAGGTAACTCAGGGTGGC,-0.217,0.213,-0.763,-0.392,-0.869,0.868,0.373,-0.307,-0.779,-0.533,1.22,0.804,-0.781,-1.24,-0.522,-0.223,-0.797,0.499,-1.1,0.773
CCGACTAGGGCATAAGGTTACCATAAGCCAGCCC,0.247,2.13,-0.18,1.02,-0.736,2.19,2.8,3.77,1.43,3.27,4.2,3.79,-0.186,-0.826,1.57,0.295,-0.287,1.7,-0.466,1.86
TCTTGTAGATAAATAGAGGTTAAGAAAGTGCGCT,1.41,3.4,1.55,1.9,0.214,1.73,0.624,1.83,2.94,2.84,2.53,0.875,1.18,0.956,0.0767,2.77,0.529,1.8,1.33,0.915
CAAACTAGGTCCAGGTCAAAGTCGGTTTGTGCCA,2.21,2.36,1.47,1.98,0.0545,3.29,2.6,3.28,0.928,2.59,3.43,3.67,0.261,-0.192,1.29,2.57,0.685,2.22,0.417,2.9
ACTATTAGTTAAGACGAGGGCAACCGATAGGTTG,0.44,0.122,0.165,0.211,0.232,0.271,0.646,-0.109,-0.17,-0.186,-0.356,0.422,0.81,0.924,0.44,0.642,0.645,0.641,1.02,0.967
CTCGAAATGTCGGTTGAGGTGAGTATACGGATAA,0.47,-0.279,-0.308,-0.214,0.0912,0.0141,0.0414,0.218,0.0305,-0.0265,-0.0159,0.503,0.298,0.408,0.0152,0.0277,-0.637,0.341,-0.1,0.334
CCTAGTAGGTCAAGGTCACACACGCTATAGGTAC,6.32,5.5,2.71,4.64,1.12,5.98,9.25,7.51,5.53,7.55,8.26,7.96,1.56,0.61,3.98,4.96,1.81,5.14,2.09,5.1
GCTAGCAGGCCATTTGAGTCACTCAATGACGGGC,-0.524,-0.643,-0.699,-1.05,-0.622,-0.463,0.311,-0.7,-0.625,-0.728,0.829,-0.00694,-0.509,-2.18,-0.951,-0.369,-0.961,-0.381,-1.15,0.073
GCTCGGAGGAAAAGGTCAGAGCTTTGTCCGTAGA,2.6,3.37,0.256,2.58,-0.596,3.83,2.82,4.46,1.36,4.22,-0.0327,1.11,-1.39,-0.963,1.55,2.93,-0.551,3.96,0.159,3.95
ATCTCTAGTTAAAGTTCAGTGAAAGATCGATAGA,1.49,2.07,2.94,1.57,1.33,1.78,1.74,3.2,1.74,2.89,0.143,0.671,0.424,1.48,2.14,2.29,2.21,1.41,2.45,2.61
CCTAGTTGGTCAAGGTCACACAAGCTATAGGTAC,4.29,3.95,1.98,3.76,1.03,4.21,3.5,4.1,1.36,2.63,2.43,4.01,1.16,1.04,4.16,4.47,2.97,4.29,2.77,4.33
GGAAGGAGGGCAAAGTTGATAGCATCTGTCGACG,1.43,1.38,0.21,1.88,1.01,4.14,7.61,7.29,7.65,8.18,4.12,4.58,0.789,0.418,1.64,1.3,1.62,1.57,1.19,2.31
TGAATGAGGTTCTAAGATCAGGGAACGTTGCAAA,-0.725,-0.693,-0.989,-0.763,-0.398,-0.344,-0.0951,-0.03,-0.103,0.161,-0.614,0.0916,-0.614,-0.528,-0.83,-0.331,-0.563,-0.599,-0.564,-0.67
TCGAGTAGGTTAATCGGGGCATTCAGCCAACATA,0.0036,0.53,-0.187,0.859,-0.245,1.72,0.726,1.54,1.04,1.31,3.25,3.08,0.341,-0.256,0.811,0.519,-0.134,0.933,-0.986,0.81
AGAACGAGGGCAATGAGTTAATAGCACGGGTGGC,0.223,0.22,-0.363,-0.11,-0.589,1.34,1.56,1.23,-0.12,0.528,3.29,2.59,0.242,0.395,0.0728,1.43,2.98,0.239,-0.224,2.04
CGAACTAGGTCATTGACAGGATAGTGAATAGTAA,4.3,2.82,0.355,2.01,-0.145,4.83,7.71,6.36,3.54,5.85,7.87,8.1,4.08,2.22,1.94,1.25,0.363,1.88,0.385,3.59
CGTCCAAGGTCAAAGTCAGTGAAAGAGACTCGAA,7.61,5.36,0.709,4.03,1.64,5.87,5.41,5.32,1.82,4.19,3.22,3.56,-0.516,-0.183,2.62,3.72,0.349,4.01,1.36,5.14
GCGACTGGGGCAAAGCAAGTTACCATAAGGTTGG,-0.106,-0.224,-0.376,-0.3,-0.665,0.868,0.964,1.1,-0.269,0.301,4.67,3.4,-0.185,-1.06,0.355,-0.0344,-0.458,0.375,-0.721,0.659
ACGTACGGGTCAACGAGGTTATAGCACGCGTATA,7,4.84,0.327,4.27,0.00154,5.95,5.01,4.94,1.55,3.46,1.33,2.92,0.48,0.418,1.72,5.2,2.83,5.19,0.777,4.28
CAAACTAGGTCACAGAGGTCAAAGCCCGTGCGTA,7.26,6.74,6.92,5.93,1.72,6.63,10.4,8.24,7,8.42,8.71,9.13,4.98,2.72,4.59,6.66,10.8,7.48,2.65,5.27
TCGAGTAGGTTAGTCGGGGCATACAGCCAACATA,0.288,0.232,-0.353,0.458,-0.174,0.913,0.365,0.998,1.25,1.07,2.34,1.89,-0.401,-0.126,-0.0659,0.333,0.0501,0.379,-0.329,0.592
